Reference: PubChem BioAssay (NCATS)
Inconclusive results are not listed. Where a call stands in place of a potency, no number is given. Calls of active or inactive are those of the source. Unless noted, calls come from the whole dose curve; as a rule, active = well fitted curve in the direction sought with a large enough effect; inconclusive = small, poorly fitted or top-dose-only effect, or another doubt; inactive = no such curve, though single readings can be large; an effect the other way counts as inactive or inconclusive.

Tests used:
[1] = Cytotoxicity counterscreen for NFkB agonists and antagonists (AID 624476); note: potency is the fitted concentration of half-maximal effect
[2] = qHTS Assay for Identification of Small Molecule Agonists for NFkB Signaling Pathway. (AID 624478)
Procedure, shortened: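 NFkB-bla ME-180 cells carry a beta-lactamase reporter. They received compound plus TNF alpha at 10 pM final (its EC50) for 5 h at 37 C. Reporter activity was read as 460/530 nm emission ratio after 2 h LiveBLAzer substrate loading.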

[3] = qHTS Assay for Identification of Small Molecule Antagonists for NFkB Signaling Pathway. (AID 624479; calls by dose curve;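 note: pathway stimulated with TNF alpha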)
[4] = Cell Proliferation Assay against the TMD8 Cell Line (AID 651645); settings: TMD8 DLBCL cell line proliferation/viability; at 46.1 µM (top of the series) unless noted;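 note: cells exposed to compound for 48 h before reading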
Procedure, shortened: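 Cell viability of the ABC DLBCL line TMD8 is measured by CellTiter-Glo luminescence following a 48-hour incubation with compound. Percent activity uses DMSO as 100% and 9.2 uM bortezomib (final) as 0%.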

[5] = Cell Proliferation Assay against the HBL1 Cell Line (AID 651646); settings: HBL1 DLBCL cells; at 46.1 µM (top of the series) unless noted;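 note: cells exposed to compound for 48 h before reading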
Procedure, shortened: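 Luminescent ATP read-out (CellTiter-Glo) after 48 h compound exposure of HBL1 cells at 37 °C; percent activity was scaled between DMSO as 100% and 9.2 uM bortezomib (final) as 0%.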

[6] = Cell Proliferation Assay against the TMD8 Cell Line (Caspase readout at 8 hrs) (AID 651713)
Procedure, shortened: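 TMD8 cells in RPMI plus 5% FBS were treated with compound for 8 h at 37C. Caspase 3/7 activation was read by Caspase-Glo luminescence. Percent activity was scaled from DMSO (0%) to 9.2 uM bortezomib final (100%).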

[7] = Cell Proliferation Assay against the TMD8 Cell Line (Caspase readout at 16 hrs) (AID 651712)
Procedure, shortened: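 Apoptotic response of TMD8 cells was judged from caspase 3/7 activation following a 16 hour compound incubation at 37 °C. Luminescent signal was converted to percent activity, with DMSO set as 0% and 9.2 uM final bortezomib as 100%.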

[8] = target: Tyrosine-protein kinase Yes (Homo sapiens) (UniProt P07947); test: qHTS for small molecule inhibitors of Yes1 kinase: Primary Screen (AID 686947); note: nearly all actives have a fitted effect of over 60% in size; note: potency is the fitted concentration of half-maximal effect
Chain of Tyrosine-protein kinase Yes (Homo sapiens) (P07947 whole entry, looked up): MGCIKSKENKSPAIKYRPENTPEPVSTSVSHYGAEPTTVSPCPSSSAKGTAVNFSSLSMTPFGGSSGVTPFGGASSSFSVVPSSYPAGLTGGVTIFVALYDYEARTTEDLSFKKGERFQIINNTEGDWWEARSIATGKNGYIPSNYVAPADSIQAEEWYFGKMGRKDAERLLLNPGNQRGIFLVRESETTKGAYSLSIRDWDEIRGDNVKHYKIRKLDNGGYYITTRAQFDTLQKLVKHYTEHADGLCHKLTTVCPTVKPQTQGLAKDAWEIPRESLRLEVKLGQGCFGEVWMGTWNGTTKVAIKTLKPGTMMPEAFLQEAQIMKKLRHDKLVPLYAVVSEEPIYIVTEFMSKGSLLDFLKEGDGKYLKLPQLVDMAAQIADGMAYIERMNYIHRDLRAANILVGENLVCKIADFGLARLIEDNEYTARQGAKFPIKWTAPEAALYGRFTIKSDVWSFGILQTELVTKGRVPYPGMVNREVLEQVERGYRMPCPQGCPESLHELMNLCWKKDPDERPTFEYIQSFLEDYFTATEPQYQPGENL
Procedure, shortened: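 Yes1 (4 nM) preincubated 20 min with compound, then 60 min room-temperature reaction with 0.1 mM ATP and 0.3 mg/mL poly(E4Y) in pH 7.5 Tris, 10 mM MgCl2. ADP measured by ADP-Glo luminescence, normalised to enzyme/no-enzyme controls.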

[9] = qHTS assay for small molecule agonists of the antioxidant response element (ARE) signaling pathway (AID 651741; active = well fitted activation curve with a large enough effect in the signal ratio; the % refers to the signal ratio; note: potency is the fitted concentration of half-maximal effect)
Procedure, shortened: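 Quantitative HTS in HepG2 cells stably expressing an ARE-beta-lactamase reporter; 16 h compound exposure at 37 C, followed by 2 h room-temperature incubation with LiveBLAzer B/G FRET substrate and fluorescence measurement.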

[10] = qHTS assay for small molecule activators of the nuclear factor-kappa B (NF-kB) signaling pathway (AID 651749; active = well fitted activation curve with a large enough effect in the signal ratio; the % refers to the signal ratio); settings: NF-kB-bla ME-180 cells, beta-lactamase FRET ratio, 16 h; stronger effect = higher value
Procedure, shortened: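 Readout: beta-lactamase reporter driven by an NF-kB response element, detected fluorescently as loss of FRET. Cells were the ME-180 line, treated 16 hr at 37C with pin-transferred compound.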

[11] = target: Peroxisome proliferator-activated receptor alpha (Homo sapiens) (UniProt Q07869); test: qHTS assay for small molecule agonists of the peroxisome proliferator-activated receptor alpha (PPARalpha) signaling pathway (AID 651778); settings: PathHunter PPARalpha complementation, chemiluminescence, 6 h; stronger effect = higher value
Chain of Peroxisome proliferator-activated receptor alpha (Homo sapiens) (Q07869 whole entry, looked up): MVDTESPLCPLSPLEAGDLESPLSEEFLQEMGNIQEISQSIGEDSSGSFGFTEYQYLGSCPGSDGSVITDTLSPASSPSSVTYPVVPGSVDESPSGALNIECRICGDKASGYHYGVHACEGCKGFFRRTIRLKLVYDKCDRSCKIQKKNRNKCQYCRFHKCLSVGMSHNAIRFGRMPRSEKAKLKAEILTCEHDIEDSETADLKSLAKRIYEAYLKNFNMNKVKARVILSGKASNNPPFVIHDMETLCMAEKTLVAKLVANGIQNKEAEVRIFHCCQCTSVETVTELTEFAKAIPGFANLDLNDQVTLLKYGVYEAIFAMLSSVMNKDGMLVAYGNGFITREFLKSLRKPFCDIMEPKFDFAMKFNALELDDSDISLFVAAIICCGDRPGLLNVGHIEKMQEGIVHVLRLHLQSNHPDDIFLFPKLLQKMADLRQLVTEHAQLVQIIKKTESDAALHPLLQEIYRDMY
Procedure, shortened: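 Chemiluminescence from complemented enzyme reported PPARalpha activation in cells after 6 hr of compound treatment at 37 C. The detection reagent was incubated for 60 min at room temperature, and compounds were scored as agonists.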

Compound: O=C(C=Cc1ccc(/C=C/C(=O)Nc2ccc(C3=NCCN3)cc2)cc1)Nc1ccc(C2=NCCN2)cc1
- Potency [1]: inactive
- outcome [2]: inactive
- Potency [3]: inactive
- viability (% of control) [4]: 92.1%
- viability, percent of control [5]: 97.4%
- Potency [6]: inactive

Compound: CCCc1nc2c(C)cc(-c3nc4ccccc4n3C)cc2n1Cc1ccc(-c2ccccc2C(=O)O)cc1
- Potency [1]: inactive
- outcome [2]: inactive
- Potency [3]: inactive
- viability (% of control) [4]: 71.5%
- viability, percent of control [5]: 70.6%
- Potency [7]: inactive
- Potency [8]: inactive

Compound: CNC(=O)c1ccc(C)c(-n2c(C)cc(OCc3ccc(F)cc3F)c(Br)c2=O)c1
- Potency [1]: inactive
- outcome [2]: inactive
- Potency [3]: inactive
- viability (% of control) [4]: 53%
- viability, percent of control [5]: 44.5%
- Potency [6]: inactive
- Potency [8]: inactive

Compound: COc1ccc2nc(S(=O)Cc3ncc(C)c(OC)c3C)[nH]c2c1 (stereo not given)
- Potency [1]: inactive
- outcome [2]: inactive
- Potency [3]: inactive
- viability (% of control) [4]: 52.2%
- viability, percent of control [5]: 89.4%
- Potency [6]: inactive
- Potency [9]: 27300 nM (active)
- activation [10]: -0.714% (inactive)
- max response [11]: 6.65% (inactive)

Compound: Clc1ccc(Nc2nnc(Cc3ccncc3)c3ccccc23)cc1
- Potency [1]: inactive
- outcome [2]: inactive
- Potency [3]: inactive
- viability (% of control) [4]: 90.1%
- viability, percent of control [5]: 66.3%
- Potency [6]: inactive

Compound: COc1ccc(-c2ccc3c(N4CCOC[C@H]4C)nc(N4CCOC[C@H]4C)nc3n2)cc1CO
- Potency [1]: inactive
- outcome [2]: inactive
- Potency [3]: inactive
- viability (% of control) [4]: 25%
- viability, percent of control [5]: 57.8%
- Potency [6]: inactive

Compound: Cc1n[nH]c(C)c1Cc1sc2c(c1C(=O)N1C[C@H](O)CO1)c(=O)n(C)c(=O)n2CC(C)C
- Potency [1]: inactive
- outcome [2]: inactive
- Potency [3]: inactive
- viability (% of control) [4]: 68.3%
- viability, percent of control [5]: 76%
- Potency [6]: inactive
- Potency [8]: inactive

Compound: O=S(=O)(N=Cc1c(O)ccc2ccccc12)c1cccs1
- Potency [1]: inactive
- outcome [2]: inactive
- Potency [3]: inactive
- viability (% of control) [4]: 49.7%
- viability, percent of control [5]: 72.6%
- Potency [6]: inactive
- Potency [8]: inactive

Compound: CCN(CCCO)CCCOc1ccc2c(Nc3cc(CC(=O)Nc4cccc(F)c4)[nH]n3)ncnc2c1
- Potency [1]: inactive
- outcome [2]: inactive
- Potency [3]: inactive
- viability (% of control) [4]: 42.6%
- viability, percent of control [5]: 67.6%
- Potency [6]: inactive

Compound: COc1ccc2c3n(c(=NC(=O)c4cccnc4)nc2c1OC)CCN3
- Potency [1]: 1870 nM (active)
- outcome [2]: inactive
- Potency [3]: inactive
- viability (% of control) [4]: 22.1%
- viability, percent of control [5]: 39.3%
- Potency [6]: inactive

Compound: COc1ccc(-c2ccc3c(N4CCOCC4)nc(N4C[C@@H](C)O[C@@H](C)C4)nc3n2)cc1CO
- Potency [1]: inactive
- outcome [2]: inactive
- Potency [3]: inactive
- viability (% of control) [4]: 29.5%
- viability, percent of control [5]: 57.7%
- Potency [6]: inactive
- Potency [8]: inactive

Compound: Cc1c(CN2CCN(C(=O)C(C)C)CC2)sc2c(N3CCOCC3)nc(-c3cnc(N)nc3)nc12
- Potency [1]: 148 nM (active)
- outcome [2]: inactive
- Potency [3]: inactive
- viability (% of control) [4]: 3.51%
- viability, percent of control [5]: 45.6%
- Potency [8]: 244 nM (active)
